# Laboratory results published in PubChem BioAssay (NCI).
# This is part of a sample that, as a whole, favours compounds with a hit. Of some 79,000 tested, about 15% had one in any assay. A number with no mark means an inactive call. Calls of active or inactive are those of the source. No stated cut-off is given here; in the data, active means growth inhibition above about 70%; inactive means the rest.
# Test: NCI Yeast Anticancer Drug Screen. Data for the bub3 strain (AID 167)
# Conditions: S. cerevisiae bub3 mutant strain, at 50.0 µM, hits give high values
# In short: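 Growth of a checkpoint-deficient yeast mutant is measured after compound exposure. Values represent inhibition relative to vehicle.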
row,Compound,growth inhibition
1,Cc1ccc2c(c1)C1(OC(=O)c3ccccc31)c1ccc(F)cc1O2 (stereo not given),22.7%
2,CCCCCCCSCC(O)COC(c1ccccc1)(c1ccccc1)c1ccccc1 (stereo not given),-21.5%
3,COc1c(C)cc2c(C(C)C)c(O)c(O)c(C=O)c2c1O,80.8% (active)
4,O=C1CSC(=S)N1c1ccco1,-13.1%
5,Nc1nc(Cl)cc(Nc2cc(Cl)cc(Cl)c2)n1,59.6%
6,CC(C)C(=NNC(N)=O)C(C)C,-6.95%
7,NC(Cc1cccs1)C(=O)O (stereo not given),-2.5%
8,Cc1cc(N(CCC#N)CCC#N)ccc1/C(N=Nc1ccc([N+](=O)[O-])cc1)=N\NC(=O)c1cc(Cl)ccc1O,-26.4%
9,Cc1ccc(C)c(NC(=O)C(=O)CC(=O)c2cccc3ccccc23)c1,-20.8%
10,CCc1nc(N)nc(N)c1-c1ccc(N(CC)Cc2ccccc2)c([N+](=O)[O-])c1,3.4%
11,Cc1nc2ccc(N)cc2[nH]c1=O,6.5%
12,CCOC(=O)CNC(=O)C(Cc1ccccc1)NC(=O)CNC(=O)OCc1ccccc1 (stereo not given),0.75%
13,Oc1c(Cl)cc(N=Cc2ccc(N(CCCCl)CCCCl)cc2)cc1Cl,-13.6%
14,O=C1OC(=O)C2C3C=CC(C4C=C(C5CC5)C43)C12 (stereo not given),-5.5%
15,Cc1ccc(N=C(N)NC#N)cc1,-34%
16,COCCCN1C(=O)C2c3[nH]c4ccccc4c3C3CCC(C(C)(C)C)CC3C2C1=O (stereo not given),35.1%
17,CC(=O)N1CN=C2Sc3ccccc3N2C1,13.2%
18,CCCCCCC1OCC(C)([N+](=O)[O-])CO1 (stereo not given),-12.6%
19,COc1ccccc1NC(=O)C1=C(C)NC(C)=C(C(=O)Nc2ccccc2OC)C1c1ccccc1Cl,-6.45%
20,Cc1ccc(-n2cc(-c3ccc(Cl)cc3)c3c(NNC(=S)NCc4ccccc4)ncnc32)cc1,40.7%

row,Compound,growth inhibition
1,Cc1cc(C)c2c(ccc3ccccc32)n1,-19.9%
2,C=C(C)S(=O)(=O)c1ccc(C)cc1,12%
3,CCCCN=NNc1cn(C2OC(CO)C(O)C2O)c(=O)[nH]c1=O (stereo not given),10.8%
4,CC(C)CCOC(=O)C(C)(O)C(Cl)c1ccccc1 (stereo not given),6.25%
5,CCCNC(=S)N/N=C\C(C)=N\Nc1ccc(Cl)cc1,7.5%
6,[Br][Pt+2][Br].[NH-]c1ccc(F)cc1.[NH-]c1ccc(F)cc1,-4.75%
7,C(=N\c1oc(-c2ccccc2)nc1SCc1ccccc1)/c1ccccc1,7.3%
8,CCN(CC)C(=O)C1CCCCN1 (stereo not given),-11%
9,O=[N+]([O-])c1ccc(C=NC23CC4CC(CC(C4)C2)C3)cc1,5.55%
10,O=C(O)CC(NC(=O)OCc1ccccc1)C(=O)OCc1ccccc1 (stereo not given),-21.1%
11,O=C(Nc1ccc(S(=O)(=O)N2CCCCC2)cc1)OC1CCCCCC1,-4.05%
12,NCCNc1nc(NCCN)nc(N(CCN)CCN)n1,-17.3%
13,CC1CC(C)CN(S(=O)(=O)c2cc(Cl)c(Oc3ccc([N+](=O)[O-])cc3Cl)c(Cl)c2)C1 (stereo not given),-11.3%
14,O=C1CCCCCCCCC1=O,-12.8%
15,O=CC(CO)CC(C=O)n1cnc2c(=O)[nH]cnc21 (stereo not given),-9.45%
16,O=C(NNC(=O)C(Oc1ccccc1)c1ccccc1)C(Cl)Cl (stereo not given),10.3%
17,Nc1ccc(C2=Nc3ccccc3SC(c3ccccc3O)C2)cc1 (stereo not given),50.8%
18,CC(C(=O)c1ccccc1)C(=O)c1ccccc1,-5.8%
19,CC(=O)Nc1ccc(S(=O)(=O)N/N=c2/sc3ccccc3n2C)cc1N,-8.75%
20,CCOC(=O)C(/C=N\C(=S)Nc1ccc(OCC)cc1)=C(/O)c1ccccc1,-30.2%

# Test: NCI Yeast Anticancer Drug Screen. Data for the mlh1 rad18 strain (AID 175)
# Conditions: S. cerevisiae mlh1 rad18 strain growth inhibition; at 50.0 µM; hits give high values
# In short: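 In this whole-cell yeast screen, a strain with altered DNA damage repair is challenged with compound, and its growth is measured against matched vehicle-treated controls.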
row,Compound,growth inhibition
1,Cc1ccc2c(c1)C1(OC(=O)c3ccccc31)c1ccc(F)cc1O2 (stereo not given),18.1%
2,CCCCCCCSCC(O)COC(c1ccccc1)(c1ccccc1)c1ccccc1 (stereo not given),-20.6%
3,COc1c(C)cc2c(C(C)C)c(O)c(O)c(C=O)c2c1O,76.3% (active)
4,O=C1CSC(=S)N1c1ccco1,2.85%
5,Nc1nc(Cl)cc(Nc2cc(Cl)cc(Cl)c2)n1,82.3% (active)
6,CC(C)C(=NNC(N)=O)C(C)C,-8.4%
7,NC(Cc1cccs1)C(=O)O (stereo not given),-37.1%
8,Cc1cc(N(CCC#N)CCC#N)ccc1/C(N=Nc1ccc([N+](=O)[O-])cc1)=N\NC(=O)c1cc(Cl)ccc1O,9.1%
9,Cc1ccc(C)c(NC(=O)C(=O)CC(=O)c2cccc3ccccc23)c1,-21.1%
10,CCc1nc(N)nc(N)c1-c1ccc(N(CC)Cc2ccccc2)c([N+](=O)[O-])c1,-3.85%
11,Cc1nc2ccc(N)cc2[nH]c1=O,25.3%
12,CCOC(=O)CNC(=O)C(Cc1ccccc1)NC(=O)CNC(=O)OCc1ccccc1 (stereo not given),20.8%
13,Oc1c(Cl)cc(N=Cc2ccc(N(CCCCl)CCCCl)cc2)cc1Cl,80% (active)
14,O=C1OC(=O)C2C3C=CC(C4C=C(C5CC5)C43)C12 (stereo not given),5.2%
15,Cc1ccc(N=C(N)NC#N)cc1,-7.75%
16,COCCCN1C(=O)C2c3[nH]c4ccccc4c3C3CCC(C(C)(C)C)CC3C2C1=O (stereo not given),49.5%
17,CC(=O)N1CN=C2Sc3ccccc3N2C1,18.5%
18,CCCCCCC1OCC(C)([N+](=O)[O-])CO1 (stereo not given),5.65%
19,COc1ccccc1NC(=O)C1=C(C)NC(C)=C(C(=O)Nc2ccccc2OC)C1c1ccccc1Cl,23.4%
20,Cc1ccc(-n2cc(-c3ccc(Cl)cc3)c3c(NNC(=S)NCc4ccccc4)ncnc32)cc1,11.1%

row,Compound,growth inhibition
1,Cc1cc(C)c2c(ccc3ccccc32)n1,-33.5%
2,C=C(C)S(=O)(=O)c1ccc(C)cc1,11.8%
3,CCCCN=NNc1cn(C2OC(CO)C(O)C2O)c(=O)[nH]c1=O (stereo not given),21.8%
4,CC(C)CCOC(=O)C(C)(O)C(Cl)c1ccccc1 (stereo not given),-6.95%
5,CCCNC(=S)N/N=C\C(C)=N\Nc1ccc(Cl)cc1,17.2%
6,[Br][Pt+2][Br].[NH-]c1ccc(F)cc1.[NH-]c1ccc(F)cc1,24.9%
7,C(=N\c1oc(-c2ccccc2)nc1SCc1ccccc1)/c1ccccc1,25.9%
8,CCN(CC)C(=O)C1CCCCN1 (stereo not given),6.65%
9,O=[N+]([O-])c1ccc(C=NC23CC4CC(CC(C4)C2)C3)cc1,-3.9%
10,O=C(O)CC(NC(=O)OCc1ccccc1)C(=O)OCc1ccccc1 (stereo not given),-20.1%
11,O=C(Nc1ccc(S(=O)(=O)N2CCCCC2)cc1)OC1CCCCCC1,10.6%
12,NCCNc1nc(NCCN)nc(N(CCN)CCN)n1,4.05%
13,CC1CC(C)CN(S(=O)(=O)c2cc(Cl)c(Oc3ccc([N+](=O)[O-])cc3Cl)c(Cl)c2)C1 (stereo not given),-2.45%
14,O=C1CCCCCCCCC1=O,-11.2%
15,O=CC(CO)CC(C=O)n1cnc2c(=O)[nH]cnc21 (stereo not given),1.95%
16,O=C(NNC(=O)C(Oc1ccccc1)c1ccccc1)C(Cl)Cl (stereo not given),5.9%
17,Nc1ccc(C2=Nc3ccccc3SC(c3ccccc3O)C2)cc1 (stereo not given),6%
18,CC(C(=O)c1ccccc1)C(=O)c1ccccc1,-1.65%
19,CC(=O)Nc1ccc(S(=O)(=O)N/N=c2/sc3ccccc3n2C)cc1N,3.2%
20,CCOC(=O)C(/C=N\C(=S)Nc1ccc(OCC)cc1)=C(/O)c1ccccc1,6.5%
